Results filed as inconclusive are left out. Calls of active or inactive are those of the source. Unless noted, the call rests on the fitted dose curve; in most records, active means well fitted curve in the direction sought with a large enough effect in the repeat runs; inconclusive means weak or mixed curves; inactive means no such curve, though single readings can be large; an effect the other way counts as inactive or inconclusive.
Legend:
[1] = target: Nuclear receptor subfamily 1 group I member 3 (Homo sapiens) (UniProt Q14994); assay: qHTS assay to identify small molecule antagonists of the constitutive androstane receptor (CAR) signaling pathway (AID 1224838); further: nearly all actives have a fitted effect of over 40% in size; further: potency means the concentration at half of the fitted maximal effect
Sequence of Nuclear receptor subfamily 1 group I member 3 (Homo sapiens) (Q14994 whole entry, looked up): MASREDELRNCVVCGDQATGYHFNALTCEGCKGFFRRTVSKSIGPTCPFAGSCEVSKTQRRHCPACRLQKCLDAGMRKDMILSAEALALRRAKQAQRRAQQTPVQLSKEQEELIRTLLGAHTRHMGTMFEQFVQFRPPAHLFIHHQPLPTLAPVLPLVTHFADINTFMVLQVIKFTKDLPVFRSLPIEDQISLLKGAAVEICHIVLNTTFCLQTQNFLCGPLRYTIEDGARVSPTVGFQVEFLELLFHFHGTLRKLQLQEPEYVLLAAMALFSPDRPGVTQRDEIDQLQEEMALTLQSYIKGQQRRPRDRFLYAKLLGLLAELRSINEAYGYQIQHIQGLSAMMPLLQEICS
How it was run: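 Inhibition of CITCO-driven (50 nM final) CYP2B6 reporter expression is measured in HepG2 cells stably carrying hCAR. Fifteen compound concentrations are applied for 24 h at 37 C, followed by luciferase luminescence.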

[2] = target: Nuclear receptor subfamily 1 group I member 3 (Homo sapiens) (UniProt Q14994); assay: qHTS assay to identify small molecule agonists of the constitutive androstane receptor (CAR) signaling pathway (AID 1224839); further: nearly all actives have a fitted effect of over 15% in size; further: potency means the concentration at half of the fitted maximal effect
How it was run: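 Double-stable HepG2 cells (hCAR, CYP2B6-2.2kb) seeded 4 h before compound addition. Exposure 24 h with 0.75 uM PK11195 final. Luciferase detected by ONE-Glo.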

[3] = qHTS assay to identify small molecule antagonists of the estrogen related receptor signaling pathway with the pleiotropic PPARgamma coactivator (PGC) from Tox21 10K library - cell viability counter screen (AID 1224840; active means well fitted cell-killing curve with a large enough effect in the repeat runs, not every such curve was filed as active; further: nearly all actives have a fitted effect of over 40% in size)
How it was run: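 Readout: fluorescence intensity from CellTiter-Fluor after 30 min at 37 C/5% CO2. Preceded by 17.5 h treatment of PGC/ERR cells with DMSO-dissolved compounds, added 6 h post-seeding.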

[4] = target: Thyrotropin receptor (Homo sapiens) (UniProt P16473); assay: qHTS assay to identify small molecule agonists of the thyroid stimulating hormone receptor (TSHR) signaling pathway (AID 1224843; calls by dose curve; further: nearly all actives have a fitted effect of over 45% in size)
Sequence of Thyrotropin receptor (Homo sapiens) (P16473 whole entry, looked up): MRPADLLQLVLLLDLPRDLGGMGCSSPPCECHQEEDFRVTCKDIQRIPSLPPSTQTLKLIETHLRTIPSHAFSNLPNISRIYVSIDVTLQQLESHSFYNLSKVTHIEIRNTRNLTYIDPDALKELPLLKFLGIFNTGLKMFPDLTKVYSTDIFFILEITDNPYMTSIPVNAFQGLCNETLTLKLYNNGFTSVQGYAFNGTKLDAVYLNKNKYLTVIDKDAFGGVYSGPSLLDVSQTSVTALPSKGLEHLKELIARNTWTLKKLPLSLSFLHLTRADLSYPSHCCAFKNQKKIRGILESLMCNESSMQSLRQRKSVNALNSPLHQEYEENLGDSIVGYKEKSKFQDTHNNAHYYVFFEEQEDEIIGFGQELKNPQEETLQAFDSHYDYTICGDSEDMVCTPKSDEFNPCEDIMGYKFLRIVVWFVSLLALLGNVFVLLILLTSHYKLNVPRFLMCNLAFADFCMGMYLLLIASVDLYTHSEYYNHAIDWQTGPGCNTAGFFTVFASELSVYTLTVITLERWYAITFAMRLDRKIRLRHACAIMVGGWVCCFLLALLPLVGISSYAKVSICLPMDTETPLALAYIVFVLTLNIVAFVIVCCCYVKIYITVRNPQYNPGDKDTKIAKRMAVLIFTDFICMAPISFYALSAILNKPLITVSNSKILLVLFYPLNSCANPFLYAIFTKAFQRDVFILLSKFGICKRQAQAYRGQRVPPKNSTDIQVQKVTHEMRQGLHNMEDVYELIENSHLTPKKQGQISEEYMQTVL
How it was run: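 HEK293/TSHR, 800 cells/well; cpd 30 min RT; add cAMP-d2 + anti-cAMP-cryptate, 1 h RT; fluorescence read on plate reader. 15-pt titration, n=3.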

[5] = qHTS assay to identify small molecule agonists of H2AX (AID 1224845; active means well fitted activation curve with a large enough effect in the signal ratio in the repeat runs, not every such curve was filed as active; the % refers to the signal ratio)
How it was run: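 Wild-type CHO-K1 cells, plated overnight, exposed 3hr at 37C to 15 concentrations (0.76% DMSO final). Lysed, then HTRF anti-pH2AX (S139) cryptate and anti-H2AX-d2 antibodies, 24 hr room temperature; 665/620 nm emission read.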

[6] = qHTS assay to identify small molecule agonists of the hypoxia (HIF-1) signaling pathway (AID 1224846; active means well fitted activation curve with a large enough effect in the signal ratio in the repeat runs, not every such curve was filed as active; the % refers to the signal ratio)
How it was run: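 ME-180 HRE-bla reporter cells; compounds in DMSO, 17 h at 37C; read-out beta-lactamase via CCF4-AM FRET.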

[7] = qHTS assay to identify small molecule agonists of H2AX - cell viability counter screen (AID 1224847; calls by dose curve; further: nearly all actives have a fitted effect of over 30% in size; further: potency means the concentration at half of the fitted maximal effect)
How it was run: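 Quantitative HTS viability measurement: CHO-K1 wild-type cells in serum (10% FBS) medium, short 3 hr drug exposure at 37C with 0.76% DMSO, CellTiter-Glo luminescent detection.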

[8] = qHTS RealTime-Glo MT Cell Viability Assay in HepG2 cells - 24 hour (AID 1224867); further: nearly all actives have a fitted effect of over 50% in size
How it was run: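 HepG2 cells were seeded at 600 cells/well together with NanoLuc luciferase and a cell-permeant prosubstrate, preincubated 5 h at 37 C/5% CO2, then pin-dosed with compounds in DMSO. Nonlytic luminescence from viable cells was read at each time point.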

[9] = A CellTox Green Cytotoxicity Assay to monitor cytotoxicity in HEK293 cells - 0 hour (AID 1224869); further: nearly all actives have a fitted effect of over 50% in size
How it was run: (§1)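 Real-time, in one plate: 600 HEK293 cells/well with dead-cell DNA dye, pinned compound after 5 h, 37 C incubation over 40 h; viable cells give no appreciable fluorescence.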

[10] = qHTS RealTime-Glo MT Cell Viability Assay in HepG2 cells - 40 hour (AID 1224870); further: nearly all actives have a fitted effect of over 50% in size; further: potency means the concentration at half of the fitted maximal effect
How it was run: (§2)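 HepG2 cells (600/well) mixed with RealTime-Glo MT reagent, settled 5 h at 37 C/5% CO2 before compound addition. Nonlytic NanoLuc luminescence from viable-cell prosubstrate reduction read repeatedly during 40 h treatment at 37 C.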

[11] = A CellTox Green Cytotoxicity Assay to monitor cytotoxicity in HEK293 cells - 40 hour (AID 1224871); further: nearly all actives have a fitted effect of over 45% in size; further: potency means the concentration at half of the fitted maximal effect
How it was run: as §1

[12] = qHTS RealTime-Glo MT Cell Viability Assay in HepG2 cells - 8 hour (AID 1224873); further: nearly all actives have a fitted effect of over 55% in size
How it was run: as §2

[13] = qHTS assay to identify small molecule agonists of the estrogen related receptor signaling pathway with the pleiotropic PPARgamma coactivator (PGC) from Tox21 10K library (AID 1224842); further: nearly all actives have a fitted effect of over 15% in size
How it was run: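 PGC/ERR reporter cell line, 2,000 cells per well, incubated 6 h at 37 C before 23 nL compound in DMSO was added. After 18 h at 37 C, One-Glo luminescence read following 30 min at room temperature.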

[14] = qHTS assay to identify small molecule antagonists of the estrogen related receptor (ERR) signaling pathway from Tox21 library (AID 1224848); further: nearly all actives have a fitted effect of over 50% in size; further: potency means the concentration at half of the fitted maximal effect
How it was run: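 Compounds dissolved in DMSO are pin-transferred onto ERR reporter cells (2,000 per well) that have settled for 6 h at 37 C. Plates then incubate 18 h at 37 C before ONE-Glo luciferase reagent and a luminescence read 30 min later.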

[15] = qHTS assay to identify small molecule agonists of the estrogen related receptor (ERR) signaling pathway from Tox21 library (AID 1224849; calls by dose curve; further: nearly all actives have a fitted effect of over 15% in size); details: ERR reporter cell line, ONE-Glo luciferase, 18 h; at 92.4 µM (top of the series) unless noted
How it was run: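 Luciferase activity in ERR pathway reporter cells served as the agonist readout; exposure lasted 18 h at 37 C, with ONE-Glo detection after 30 min at room temperature.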

[16] = qHTS RealTime-Glo MT Cell Viability Assay in HEK293 cells - 32 hour (AID 1224868); further: nearly all actives have a fitted effect of over 50% in size; further: potency means the concentration at half of the fitted maximal effect
How it was run: (§3)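 HEK293 cells were seeded at 600 cells/well together with NanoLuc luciferase and cell-permeant prosubstrate, preincubated 5 h at 37 C/5% CO2, then given compound in DMSO by pintool. Luminescence from viable-cell prosubstrate reduction was read repeatedly over 40 h.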

[17] = qHTS RealTime-Glo MT Cell Viability Assay in HEK293 cells - 16 hour (AID 1224872); further: nearly all actives have a fitted effect of over 50% in size; further: potency means the concentration at half of the fitted maximal effect
How it was run: as §3

[18] = qHTS RealTime-Glo MT Cell Viability Assay in HEK293 cells - 40 hour (AID 1224874); details: RealTime-Glo luminescence; max response: hits give low values; further: nearly all actives have a fitted effect of over 50% in size; further: potency means the concentration at half of the fitted maximal effect
How it was run: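 Kinetic, non-lysing viability readout. Seed HEK293 (600/well) with reagent, incubate 5 h at 37 C/5% CO2, pin 23 nL compound in DMSO, incubate at 37 C, read luminescence at 0, 8, 16, 24, 32, 40 h.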

[19] = qHTS assay to identify small molecule agonists of the hypoxia (HIF-1) signaling pathway - cell viability counter screen (AID 1224844; calls by dose curve; further: nearly all actives have a fitted effect of over 50% in size)
How it was run: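 In this counter screen, HRE-bla ME-180 cell viability after 17 hrs of compound exposure at 37C was read by CellTiter-Glo luminescence, multiplexed with the beta-lactamase reporter measurement.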

[20] = qHTS assay to identify small molecule antagonists of the estrogen related receptor signaling pathway with the pleiotropic PPARgamma coactivator (PGC) from Tox21 10K library (AID 1224841; call rule not given here)
How it was run: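 One-Glo luminescence, measured after half an hour at room temperature, quantified reporter output of PGC/ERR cells. These had been plated at 2,000 per well, incubated 6 h, dosed with compounds in DMSO, then kept 18 h at 37 C.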
On the % scale 0 is the no-effect control and ±100 the full control effect.

C=COCCCC
inactive: Potency [1] | Potency [2] | Potency [3] | Potency [4] | Potency [5] | Potency [6] | Potency [7] | Potency [8] | Potency [9] | Potency [10] | Potency [11] | Potency [12]

CC(O)(c1ccc(Cl)cc1)c1ccc(Cl)cc1
active: Potency [2] 15.4 µM | Potency [7] 56.6 µM | Potency [14] 61.1 µM | Potency [16] 24.5 µM | Potency [11] 49 µM | Potency [17] 38.9 µM
inactive: Potency [1] | Potency [13] | activity change, positive = activation [15] -43.9% | Potency [9] | Potency [10]

Nc1cc([N+](=O)[O-])cc(Cl)c1O
inactive: Potency [1] | Potency [2] | Potency [3] | Potency [6] | Potency [7] | Potency [8] | Potency [16] | Potency [9] | Potency [10] | Potency [11] | Potency [17] | Potency [12] | max response [18] -6.05%

CCn1c2ccccc2c2ccccc21
inactive: Potency [1] | Potency [4] | Potency [19] | Potency [6] | Potency [7] | Potency [8] | Potency [16] | Potency [9] | Potency [10] | Potency [12] | max response [18] -15.2%
active: Potency [2] 27.3 µM

Clc1nc(C(Cl)(Cl)Cl)c(Cl)c(Cl)c1Cl
active: Potency [1] 54.5 µM | Potency [10] 54.9 µM | Potency [18] 0.011 µM
inactive: Potency [2] | Potency [13] | Potency [7] | activity change, positive = activation [15] -54% | Potency [16] | Potency [9] | Potency [12]

CCN(CCC#N)c1ccc(N=Nc2ccc([N+](=O)[O-])cc2)cc1
inactive: Potency [1] | Potency [20] | Potency [4] | Potency [19] | Potency [5] | Potency [6] | Potency [14] | Potency [8] | Potency [16] | Potency [9] | Potency [10] | Potency [11] | Potency [17] | Potency [12] | max response [18] 0.454%
active: Potency [2] 13.7 µM | activity change, positive = activation [15] 15.7%

CCC(O)CO (stereo not drawn)
inactive: Potency [1] | Potency [2] | Potency [4] | Potency [19] | Potency [5] | Potency [6] | Potency [7] | Potency [8] | Potency [16] | Potency [9] | Potency [10] | Potency [11] | Potency [17] | Potency [12] | max response [18] -1.31%

C=CCc1cc(S(=O)(=O)c2ccc(O)c(CC=C)c2)ccc1O
active: Potency [14] 61.1 µM | Potency [16] 27.5 µM | Potency [17] 27.5 µM | Potency [18] 24.5 µM
inactive: Potency [1] | Potency [2] | Potency [13] | Potency [4] | Potency [19] | Potency [5] | activity change, positive = activation [15] -45.3% | Potency [9] | Potency [11]
